From PubChem BioAssay (EPA / NIEHS)
Several values for one entry are separate records, joined by “and”; a condition that tells them apart may be missing. Equal entries are not always repeated. Inconclusive results are not listed. The source holds several records for some structures; these can differ, active in one and inactive in another. Activity calls are given as the source filed them. The calls were made as follows, unless noted: active = hit-call score of the fitted dose curve at least 0.9, where 1 is the maximum; inactive = score below 0.9.

Tests used:
[1] = read-out: Nuclear factor erythroid 2-related factor 2 (Homo sapiens) (UniProt Q16236); experiment: LTEA_HepaRG_NFE2L2: Life Technologies and Expression Analysis (LTEA) Assay for Nuclear factor erythroid 2-related factor 2 (NFE2L2) Transcription Factor using HepaRG (AID 2283527); settings: mRNA level, 48 h; actives raise or lower the signal
How it was run: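 NFE2L2 transcript level was read by qRT-PCR (housekeeping ACTB/GAPDH/POLR2A normalisation) after 48 h chemical treatment of HepaRG in serum-free induction medium. Duplicate 8-point half-log curves, top 100 uM, 0.5% DMSO vehicle; up- or down-regulation fitted against vehicle.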

[2] = read-out: succinate dehydrogenase complex iron sulfur subunit B (SDHB), SDHB (gene 6390); experiment: LTEA_HepaRG_SDHB: Life Technologies and Expression Analysis (LTEA) Assay for succinate dehydrogenase complex iron sulfur subunit B (SDHB) using HepaRG (AID 2283528); settings: mRNA level, 48 h; actives raise or lower the signal
How it was run: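 HepaRG, 48 h exposure, 8-pt half-log series from 100 uM in 0.5% DMSO, duplicates. Readout: SDHB mRNA by Fluidigm qRT-PCR vs housekeeping genes; bidirectional fit relative to DMSO.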

[3] = read-out: Signal transducer and activator of transcription 3 (Homo sapiens) (UniProt P40763); experiment: LTEA_HepaRG_STAT3: Life Technologies and Expression Analysis (LTEA) Assay for Signal transducer and activator of transcription (STAT3) using HepaRG (AID 2283529); settings: mRNA level, 48 h; actives raise or lower the signal
How it was run: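 STAT3 transcript quantified by qRT-PCR against three housekeeping genes (ACTB, GAPDH, POLR2A), fitted both directions relative to DMSO. HepaRG cultures exposed 48 h to eight half-log concentrations, top 100 uM, 0.5% DMSO, serum-free induction medium.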

[4] = read-out: solute carrier (SLCO1B1), SLCO1B1 (gene 10599); experiment: LTEA_HepaRG_SLCO1B1: Life Technologies and Expression Analysis (LTEA) Assay for solute carrier (SLCO1B1) using HepaRG (AID 2283530); settings: mRNA level, 48 h; actives raise or lower the signal
How it was run: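 HepaRG, serum-free induction medium, 48 h dosing, 8-pt half-log from 100 uM, 0.5% DMSO vehicle, duplicates. Readout: SLCO1B1 mRNA, qRT-PCR, ACTB/GAPDH/POLR2A normalization; up or down fit vs DMSO.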

[5] = read-out: sulfotransferase 2A1 (SULT2A1), SULT2A1 (gene 6822); experiment: LTEA_HepaRG_SULT2A1: Life Technologies and Expression Analysis (LTEA) Assay for sulfotransferase 2A1 (SULT2A1) using HepaRG (AID 2283531); settings: mRNA level, 48 h; actives raise or lower the signal
How it was run: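 Transcript levels of SULT2A1, quantified by qRT-PCR and normalized to three housekeeping genes, serve as the readout. Human HepaRG cultures receive test chemicals for 48 h at up to 100 uM in half-log steps, with 0.5% DMSO vehicle.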

[6] = read-out: Transforming Growth Factor (TGFA), TGFA (gene 7039); experiment: LTEA_HepaRG_TGFA: Life Technologies and Expression Analysis (LTEA) Assay for Transforming Growth Factor (TGFA) using HepaRG (AID 2283532); settings: mRNA level, 48 h; actives raise or lower the signal
How it was run: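 TGFA transcript quantified by qRT-PCR (Fluidigm arrays) against three housekeeping genes, after 48 hours chemical treatment of HepaRG cells. Top concentration 100 uM with half-log dilutions, 8 points, duplicates, 0.5% DMSO.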

[7] = read-out: Transforming Growth Factor (TGFB1), TGFB1 (gene 7040); experiment: LTEA_HepaRG_TGFB1: Life Technologies and Expression Analysis (LTEA) Assay for Transforming Growth Factor (TGFB1) Transporter using HepaRG (AID 2283533); settings: mRNA level, 48 h; actives raise or lower the signal
How it was run: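 HepaRG, 48 h post-plating, switched to serum-free induction medium; chemicals 100 uM top, half-log, 8 pts, 0.5% DMSO, dup; 48 h exposure; RNA → Fluidigm TaqMan qRT-PCR; norm ACTB/GAPDH/POLR2A; bidirectional fit vs DMSO.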

TIMP1, TIMP1 (gene 7076) = experiment: LTEA_HepaRG_TIMP1: Life Technologies and Expression Analysis (LTEA) Assay for TIMP1 using HepaRG (AID 2283534); settings: mRNA level, 48 h; actives raise or lower the signal;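 also: TaqMan qRT-PCR signal normalized to ACTB GAPDH and POLR2A housekeeping genes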
How it was run: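 Readout is TIMP1 mRNA level measured by qRT-PCR and normalized to three housekeeping genes. Human HepaRG cells were treated for 48 h in duplicate at eight concentrations up to 100 uM (0.5% DMSO); gain or loss fitted against DMSO.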

[8] = read-out: Tumor necrosis factor receptor 1 (TNFRSF1A), TNFRSF1A (gene 7132); experiment: LTEA_HepaRG_TNFRSF1A: Life Technologies and Expression Analysis (LTEA) Assay for Tumor necrosis factor receptor 1 (TNFRSF1A) using HepaRG (AID 2283535); settings: mRNA level, 48 h; actives raise or lower the signal
How it was run: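 Read-out is TNFRSF1A transcript level by TaqMan qRT-PCR, normalized to three housekeeping genes, scored as gain or loss of signal versus 0.5% DMSO. Human HepaRG cells received test chemicals for 48 h at up to 100 uM (half-log series).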

[9] = read-out: Thyroid Hormone Responsive (THRSP), THRSP (gene 7069); experiment: LTEA_HepaRG_THRSP: Life Technologies and Expression Analysis (LTEA) Assay for Thyroid Hormone Responsive (THRSP) using HepaRG (AID 2283536); settings: mRNA level, 48 h; actives raise or lower the signal
How it was run: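 THRSP transcript quantified by Fluidigm qRT-PCR against three housekeeping genes after 48 h chemical exposure of HepaRG cells in serum-free induction medium; eight-point half-log series, top 100 uM, 0.5% DMSO vehicle, duplicate wells.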

[10] = read-out: Cellular tumor antigen p53 (Homo sapiens) (UniProt P04637); experiment: LTEA_HepaRG_TP53: Life Technologies and Expression Analysis (LTEA) Assay for Tumor Protein P53 (TP53) using HepaRG (AID 2283537); settings: mRNA level, 48 h; actives raise or lower the signal
How it was run: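 HepaRG, 48 h exposure, top 100 uM, half-log 8-point, 0.5% DMSO vehicle, duplicates. Read: TP53 mRNA by TaqMan qRT-PCR, normalised to ACTB/GAPDH/POLR2A; bidirectional fit vs DMSO.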

[11] = read-out: UDP glucuronosyltransferase (UGT1A1), UGT1A1 (gene 54658); experiment: LTEA_HepaRG_UGT1A1: Life Technologies and Expression Analysis (LTEA) Assay for UDP glucuronosyltransferase (UGT1A1) using HepaRG (AID 2283538); settings: mRNA level, 48 h; actives raise or lower the signal
How it was run: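 HepaRG, 48 h chemical exposure (top 100 uM, half-log 8-pt, 0.5% DMSO vehicle), duplicate wells; qRT-PCR (TaqMan, Fluidigm array) for UGT1A1 mRNA, housekeeping-normalized; bidirectional curve fit vs DMSO baseline.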

[12] = read-out: UDP glucuronosyltransferase (UGT1A6), UGT1A6 (gene 54578); experiment: LTEA_HepaRG_UGT1A6: Life Technologies and Expression Analysis (LTEA) Assay for UDP glucuronosyltransferase (UGT1A6) using HepaRG (AID 2283539); settings: mRNA level, 48 h; actives raise or lower the signal
How it was run: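 HepaRG, 48 h post-plating switch to serum-free induction medium; chemical 48 h, 100 uM top, half-log x8, duplicate, 0.5% DMSO. Phenobarbital 1mM induction control. UGT1A6 mRNA by TaqMan qRT-PCR; gain/loss fit vs DMSO.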

[13] = read-out: X-box binding protein 1 (XBP1), XBP1 (gene 7494); experiment: LTEA_HepaRG_XBP1: Life Technologies and Expression Analysis (LTEA) Assay for X-box binding protein 1 (XBP1) using HepaRG (AID 2283540); settings: mRNA level, 48 h; actives raise or lower the signal
How it was run: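 Transcript levels of XBP1, measured by qRT-PCR and normalised to three housekeeping genes, were fitted bidirectionally relative to 0.5% DMSO controls. Human HepaRG cells received eight-point half-log dilutions from 100 uM for 48 h.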

[14] = LTEA_HepaRG_LDH_cytotoxicity: Cytotoxicity Assessment in the Life Technologies and Expression Analysis (LTEA) Assay (AID 2283563; active = hit-call score of the fitted dose curve at least 0.9, where 1 is the maximum;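 as to AC50: LDH activity released into spent culture medium as a marker of cell death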)
How it was run: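 Cells were thawed and plated for 48 h. Medium was then replaced with serum-free induction medium. Chemicals (8 half-log points, maximum 100 uM, 0.5% DMSO) were added in duplicate for 48 h, after which spent medium was assayed for LDH.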

[15] = ATG_XTT_Cytotoxicity: Cytotoxicity Assessment in the Attagene TRANS-FACTORIAL HepG2 Assay (AID 2283584; active = hit-call score of the fitted dose curve at least 0.9, where 1 is the maximum;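 as to AC50: cells exposed to compound for 24 h before reading; active means loss of viability signal versus DMSO baseline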)
How it was run: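 Cells: human HepG2, transiently transfected with MRTU reporter constructs. Exposure 24 h. Readout: XTT, cell number. Baseline/neg ctrl DMSO; loss-of-signal scored.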

[16] = TOX21_p53_BLA_p2_viability: Viability Assessment in the Tox21 HCT-116 p53 Agonism Beta-lactamase Assay, Phase 2 (AID 2283591; active = hit-call score of the fitted dose curve at least 0.9, where 1 is the maximum;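 also: compound exposure lasted 16 h at 37 °C; actives lower the ATP signal meaning cytotoxicity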)
How it was run: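 Cytotoxicity readout: CellTiter-Glo ATP luminescence, 30 min at room temperature, after the beta-lactamase read. Cells were HCT116 exposed 16 h at 37C to compounds pin-transferred at 217-fold dilution from DMSO stocks.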

[17] = molecular target: Cellular tumor antigen p53 (Homo sapiens) (UniProt P04637); experiment: TOX21_p53_BLA_p2_ratio: Tox21 HCT-116 p53 Agonism Beta-lactamase Assay, Ratio, Phase 2 (AID 2283592; active = hit-call score of the fitted dose curve at least 0.9, where 1 is the maximum)
How it was run: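 Plated HCT116 p53-bla cells (4000/well) received compound after 5 h, then 16 h at 37C/5% CO2. CCF4-AM added, 2 h RT. Ratio of 460 to 530 nm emission taken as the p53 reporter signal.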

[18] = molecular target: Cellular tumor antigen p53 (Homo sapiens) (UniProt P04637); experiment: TOX21_p53_BLA_p3_ratio: Tox21 HCT-116 p53 Agonism Beta-lactamase Assay, Ratio, Phase 3 (AID 2283596; active = hit-call score of the fitted dose curve at least 0.9, where 1 is the maximum)
How it was run: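 Cells were seeded at 4000/well, rested 5 h at 37C, then dosed with DMSO compound solutions (217-fold dilution) for 16 h. CCF4-AM substrate was loaded for 2 h at room temperature, and the 460/530 nm emission ratio was fitted for gain of signal versus DMSO.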

[19] = TOX21_p53_BLA_p3_viability: Viability Assessment in the Tox21 HCT-116 p53 Agonism Beta-lactamase Assay, Phase 3 (AID 2283593; active = hit-call score of the fitted dose curve at least 0.9, where 1 is the maximum;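 also: cells exposed to compound for 16 h before reading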)
How it was run: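 Cellular ATP was quantified by CellTiter-Glo luminescence, read after 30 min at room temperature. Beforehand, HCT116 cells (4000/well) received compound 5 h post-seeding, 217-fold diluted from DMSO, then incubated 16 h at 37C.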

Measured: AC50

Cellular tumor antigen p53 (Homo sapiens), sequence (P04637 whole entry, looked up): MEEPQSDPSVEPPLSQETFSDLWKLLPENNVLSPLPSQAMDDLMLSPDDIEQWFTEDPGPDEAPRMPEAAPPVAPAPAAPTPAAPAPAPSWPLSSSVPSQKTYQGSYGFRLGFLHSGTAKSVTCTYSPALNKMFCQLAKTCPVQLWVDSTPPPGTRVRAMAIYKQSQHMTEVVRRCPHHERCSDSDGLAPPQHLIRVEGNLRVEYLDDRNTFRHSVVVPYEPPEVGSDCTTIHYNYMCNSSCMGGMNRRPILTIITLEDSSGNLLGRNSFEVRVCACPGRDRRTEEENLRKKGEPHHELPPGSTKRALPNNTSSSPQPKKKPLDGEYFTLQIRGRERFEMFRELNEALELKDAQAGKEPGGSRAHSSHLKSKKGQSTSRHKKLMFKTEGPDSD
Signal transducer and activator of transcription 3 (Homo sapiens), sequence (P40763 whole entry, looked up): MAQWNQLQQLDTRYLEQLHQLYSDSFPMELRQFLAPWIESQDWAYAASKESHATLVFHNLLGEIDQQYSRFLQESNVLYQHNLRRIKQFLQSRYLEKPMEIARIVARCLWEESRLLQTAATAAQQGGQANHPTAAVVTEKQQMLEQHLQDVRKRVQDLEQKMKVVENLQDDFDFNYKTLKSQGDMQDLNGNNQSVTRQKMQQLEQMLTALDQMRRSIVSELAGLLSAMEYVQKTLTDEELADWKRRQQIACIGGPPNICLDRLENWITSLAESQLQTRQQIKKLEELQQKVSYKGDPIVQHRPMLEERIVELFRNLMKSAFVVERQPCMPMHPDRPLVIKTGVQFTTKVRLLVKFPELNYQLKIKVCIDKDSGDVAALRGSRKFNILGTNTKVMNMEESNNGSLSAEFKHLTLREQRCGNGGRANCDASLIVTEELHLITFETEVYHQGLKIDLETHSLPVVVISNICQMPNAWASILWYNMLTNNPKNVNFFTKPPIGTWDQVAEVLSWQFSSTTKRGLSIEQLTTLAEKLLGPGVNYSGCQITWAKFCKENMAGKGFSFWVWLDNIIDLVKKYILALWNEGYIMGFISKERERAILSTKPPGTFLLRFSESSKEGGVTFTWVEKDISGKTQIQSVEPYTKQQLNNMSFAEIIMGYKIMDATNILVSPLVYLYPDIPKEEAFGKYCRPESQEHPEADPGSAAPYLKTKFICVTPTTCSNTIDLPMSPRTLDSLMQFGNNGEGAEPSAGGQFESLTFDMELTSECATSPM
Nuclear factor erythroid 2-related factor 2 (Homo sapiens), sequence (Q16236 whole entry, looked up): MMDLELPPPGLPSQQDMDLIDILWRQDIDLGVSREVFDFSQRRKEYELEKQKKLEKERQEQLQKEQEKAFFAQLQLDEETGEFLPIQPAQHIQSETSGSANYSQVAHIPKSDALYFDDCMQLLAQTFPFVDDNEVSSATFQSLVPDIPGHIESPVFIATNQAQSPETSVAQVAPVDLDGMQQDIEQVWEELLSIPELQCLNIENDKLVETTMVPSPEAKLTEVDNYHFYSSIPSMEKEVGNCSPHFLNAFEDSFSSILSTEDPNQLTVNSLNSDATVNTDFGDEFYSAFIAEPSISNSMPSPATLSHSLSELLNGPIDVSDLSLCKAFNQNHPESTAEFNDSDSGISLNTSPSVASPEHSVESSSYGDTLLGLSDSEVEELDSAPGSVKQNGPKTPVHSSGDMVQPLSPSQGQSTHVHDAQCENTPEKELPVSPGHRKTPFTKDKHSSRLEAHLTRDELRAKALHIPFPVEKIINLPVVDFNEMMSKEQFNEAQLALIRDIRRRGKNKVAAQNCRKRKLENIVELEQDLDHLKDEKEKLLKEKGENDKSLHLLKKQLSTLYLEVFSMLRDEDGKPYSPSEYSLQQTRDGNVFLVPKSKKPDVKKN

CCOC(=O)CCC(=O)OCC
not listed: [19]
inactive: all other assays above

NCC1(Cc2noc(=O)[nH]2)CCCCC1
active: [12] 0.226 µM
not listed: [15] | [16] | [18]
inactive: all other assays above

CN1CCCC1=O
not listed: [16]
inactive: all other assays above

COc1ccc(C)cc1N
not listed: [12] | [16] | [19]
inactive: all other assays above

Cc1c(C(=O)O)c(O)cc2c1C(=O)c1c(O)c([C@@H]3O[C@H](CO)[C@@H](O)[C@H](O)[C@H]3O)c(O)c(O)c1C2=O
not listed: [14]
inactive: all other assays above

C[Si]1(C)O[Si](C)(C)O[Si](C)(C)O[Si](C)(C)O1
not listed: [15] | [18]
inactive: all other assays above

CC(CO)OC(C)CO (stereo not drawn) (tested in a mixture with another compound)
not listed: [16] | [17] | [18] | [19]
inactive: all other assays above

CC1(C)CC(N=C=O)CC(C)(CN=C=O)C1 (stereo not drawn)
not listed: [16]
inactive: all other assays above

CCCCCC(=O)O
inactive: all assays above

C1CCC(SSC2CCCCC2)CC1
inactive: all assays above

Cc1oc(-c2ccccc2)nc1CCOc1cccc2c1ccn2CCC(=O)O
active: [1] 74.8 µM | [4] 82.4 µM | [5] 90.5 µM | [6] 50 µM | [7] 16.9 µM | [9] 79.1 µM | [10] 80.1 µM | [11] 90.9 µM | [12] 79.8 µM | [14] 81.4 µM | [17] 68.6 µM
inactive: [2] | [3] | TIMP1, TIMP1 (gene 7076) | [8] | [13] | [16] | [19] | [18]

CCCCC(CC)COC(=O)CC(C(=O)OCC(CC)CCCC)S(=O)(=O)O (stereo not drawn)
active: [2] 86.7 µM | [4] 85.5 µM | [5] 80.2 µM | [6] 50 µM | [7] 77.6 µM | [8] 93.5 µM | [10] 50 µM | [11] 13.3 µM | [12] 79.9 µM | [14] 75.3 µM | [15] 43.8 µM | [16] 59.8 µM [middle of 4 runs] | [17] 77.1 µM and 82.5 µM | [19] 71.8 µM and 65 µM and 42 µM | [18] 85.9 µM and 83.5 µM
inactive: [1] | [3] | TIMP1, TIMP1 (gene 7076) | [9] | [13] | [17] | [19] | [18]

COC(=O)c1ccc(O)cc1
not listed: [12]
inactive: all other assays above

COc1ccc(S(=O)(=O)N2C(=O)[C@@](c3ccccc3OC)(N3C[C@H](O)C[C@H]3C(=O)N(C)C)c3cc(Cl)ccc32)c(OC)c1
active: [1] 83.2 µM | [2] 12.9 µM | [3] 50 µM | [4] 25.9 µM | [5] 50.7 µM | [6] 78.7 µM | [7] 19.1 µM | [9] 19.5 µM | [10] 22.7 µM | [11] 34.8 µM | [12] 79 µM | [14] 79.5 µM | [16] 86.3 µM | [17] 74.9 µM
inactive: TIMP1, TIMP1 (gene 7076) | [8] | [13] | [18]
